Among the data in PubChem BioAssay (NCI) are growth inhibition values, retold here.

A short description of test [1]: NCI Yeast Anticancer Drug Screen. Data for the rad50 strain (AID 155).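 Further: 0% = growth of vehicle-only cultures of the same strain.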 Conditions: S. cerevisiae rad50 strain growth inhibition; at 50.0 µM; stronger effect = higher value. In outline:
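Relative growth inhibition (compound vs vehicle) was measured in yeast with a defined repair-gene alteration.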

Test [2] is described as follows: NCI Yeast Anticancer Drug Screen. Data for the mec2-1 strain (AID 157). Conditions: S. cerevisiae mec2-1 strain, at 50.0 µM, stronger effect = higher value. In outline:
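Mutant yeast (mec2-1) grown with compound; growth inhibition relative to vehicle control reported.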

Test [3] in a line: NCI Yeast Anticancer Drug Screen. Data for the sgs1 mgt1 strain (AID 161).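 Further: 0% = growth of cultures given vehicle only.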 As to conditions: S. cerevisiae sgs1 mgt1 strain, at 50.0 µM, stronger effect = higher value. In outline:
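Compounds are added to genetically altered yeast, and growth is compared with cultures given vehicle alone to give percent inhibition.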

Test [4] in a line: NCI Yeast Anticancer Drug Screen. Data for the cln2 rad14 strain (AID 165).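 Further: 0% = growth equal to vehicle treated cultures.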 Conditions: S. cerevisiae cln2 rad14 strain, at 50.0 µM, stronger effect = higher value. In outline: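 Readout is yeast growth inhibition versus vehicle-treated controls, using a strain with cln2 and rad14 alterations exposed to compound.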
The nature of test [5]: NCI Yeast Anticancer Drug Screen. Data for the bub3 strain (AID 167). Conditions: S. cerevisiae bub3 mutant strain, at 50.0 µM, stronger effect = higher value. In outline: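 Screening used yeast with an engineered genetic alteration affecting cell cycle control. Compound-exposed cultures were compared with vehicle cultures, and reduced growth was taken as inhibition.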
Test [6] in a line: NCI Yeast Anticancer Drug Screen. Data for the mlh1 rad18 strain (AID 175). Conditions: S. cerevisiae mlh1 rad18 strain growth inhibition; at 50.0 µM; stronger effect = higher value. In outline: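 Genetically defined yeast (DNA repair-deficient) exposed to compounds; growth inhibition determined relative to vehicle.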

This is part of a sample that, as a whole, favours compounds with a hit. Of some 79,000 tested, about 15% had one in any assay. Values without a mark were called inactive. Calls of active or inactive are those of the source. No stated cut-off is given here; in the data, active means growth inhibition above about 70%; inactive means the rest.

In the case of `CC(=O)C1(O)CCC2C3CCC4CC(=O)CCC4(C)C3C(=O)CC21C` (stereo not given), the growth inhibition in test [1] was 4.4%; in test [2] it was -24.8%; in test [3], 2.25%; in test [4] it was 27.9%; in test [5] it was 13.6%; in test [6] it was -10.6%.
`COC1=CC(=O)C(CC=C(C)C)=CC1=O`: the growth inhibition is 5.65% in test [1]; -9.9% in test [2]; -1.2% in test [3]; -62.4% in test [4]; -8.9% in test [5]; -3.2% in test [6].
Consider `CCCC(=O)C(N)Cc1ccccc1` (stereo not given), for which the growth inhibition was -3.8% in test [1]; -6.1% in test [2]; -6% in test [3]; 12.3% in test [4]; 12.2% in test [5]; -6.3% in test [6].
For the molecule `CC(C)NC1(N(C)C)N=C(N(C)C)N=C(N(C)C)O1` (stereo not given), the growth inhibition in test [1] was -3.65%; in test [2], -2.7%; in test [3] it was 2.75%; in test [4], 27%; in test [5], 9.5%; in test [6], -1.25%.
For the molecule `Clc1cc(Cl)cc(Nc2nc3ccccc3nc2-c2cccs2)c1`, the growth inhibition in test [1] is -19.3%; in test [2], -14%; in test [3] it was 33.2%; in test [4] it was 3.35%; in test [5], -29.1%; in test [6], -10.2%.
Take `CSc1cccc(N)c1`: the growth inhibition in test [1] is -23.6%; in test [2], -12.4%; in test [3], -46.1%; in test [4], 6.1%; in test [5], -6.8%; in test [6] it was -5.65%.
In the case of `NC(=O)N1N=C2c3ccccc3SC[C@H]2[C@@H]1c1ccccc1`, the growth inhibition was 29.5% in test [1]; -23.2% in test [2]; -26.8% in test [3]; 2.55% in test [4]; -20.9% in test [5]; 21.6% in test [6].
Turning to `CN(CC1CCCCC1=O)CC1CCCCC1=O` (stereo not given), the growth inhibition was 8.65% in test [1]; 10.2% in test [2]; -11.1% in test [3]; -8.8% in test [4]; 19% in test [5]; -3.55% in test [6].
Take `COC1CCC(C2=NC3CCCCC3SC2)CC1` (stereo not given): the growth inhibition was 13.6% in test [1]; 18.8% in test [2]; 21.5% in test [3]; -10.6% in test [4]; 54.8% in test [5]; 31.7% in test [6].
Take `CCCCCCCCCCCCOc1ccc(Sc2ccc([N+](=O)[O-])cc2)cc1`: the growth inhibition in test [1] is 30.2%; in test [2] it was 2.55%; in test [3], 35.1%; in test [4] it was -34.3%; in test [5] it was 5.1%; in test [6], 25.8%.
With `C/C(CC(=O)N(C(C)C)C(C)C)=N\NC(=O)c1ccncc1`, the growth inhibition in test [1] was -3.45%; in test [2] it was -12.3%; in test [3], -18.9%; in test [4], 18.7%; in test [5] it was -10.7%; in test [6], 13.8%.
Regarding `CC(C)=C1CCC(CN2CCCC2)C1=O` (stereo not given), the growth inhibition in test [1] is 20.1%; in test [2], 13.4%; in test [3] it was 17.4%; in test [4], 19.2%; in test [5] it was 6.2%; in test [6] it was 23.6%.
Turning to `CCCCCNC(=O)c1cccc(C)c1`, the growth inhibition in test [1] is -11.1%; in test [2], -13.2%; in test [3], -7.65%; in test [4] it was -13.6%; in test [5], -25.4%; in test [6], -1.2%.
With `O=S(=O)(Nc1cc(Cl)c(NS(=O)(=O)c2ccccc2)c(S(=O)(=O)c2ccccc2)c1Cl)c1ccccc1`, the growth inhibition in test [1] is 58.2%; in test [2], 62.4%; in test [3] it was 73.5% (active); in test [4], 71.8% (active); in test [5], 65.3%; in test [6], 65%.
As to `CCOCNC(=O)Nc1ccccc1`, the growth inhibition is -5.4% in test [1]; -15.6% in test [2]; 7% in test [3]; -37.5% in test [4]; 0.35% in test [5]; 3.9% in test [6].
Turning to `O=C1C2=Cc3ccccc3CCN2c2ccc([N+](=O)[O-])cc21`, the growth inhibition in test [1] was -28.9%; in test [2], 5.35%; in test [3] it was -39.4%; in test [4] it was -7%; in test [5], 1.7%; in test [6], -24.2%.
`c1ccc(-c2cc3nc4ccccc4nc3o2)cc1`: the growth inhibition was -6.65% in test [1]; -10.6% in test [2]; -13% in test [3]; 1.6% in test [4]; 2.15% in test [5]; -4.4% in test [6].
On to `COc1cc2c(cc1OC)C(C#N)(C(c1ccccc1)c1ccccc1)N(C(=O)c1ccccc1)C=C2` (stereo not given), for which the growth inhibition in test [1] was 16.9%; in test [2] it was 3.45%; in test [3], 1.35%; in test [4], -1.15%; in test [5], -0.7%; in test [6], 30.9%.
With `O=C1CS/C1=C/c1ccccc1`, the growth inhibition in test [1] is 11.4%; in test [2], -2.95%; in test [3], -15.2%; in test [4], -68.7%; in test [5] it was -7.85%; in test [6] it was -5.15%.
Consider `CC(C)(C)OC(=O)CNC(=O)C(CSC(c1ccccc1)c1ccccc1)NC(=O)CNC(=O)C(CCCCNC(=O)OCc1ccccc1)NC(=O)CNC(=O)C(CSC(c1ccccc1)(c1ccccc1)c1ccccc1)NC(=O)OCc1ccccc1` (stereo not given), for which the growth inhibition in test [1] was 34.8%; in test [2], 14.7%; in test [3] it was 8.5%; in test [4], 3.8%; in test [5] it was 19.3%; in test [6] it was -4.2%.
